The panel holds about 83,000 compounds, 20% with a hit somewhere; the sample as a whole holds those more often.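 Compound tested at a single concentration for 48 hours in 96-well plates; a percent growth value below 10 was scored as active.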 A number with no mark means an inactive call. Calls of active or inactive are those of the source.

The assay has as its system HL-60(TB) leukemia. The assay is described as follows: NCI-60 one-dose screen, 48 h (100 = growth as untreated, 0 = no growth, -100 = all killed). The settings on record: 10 µM unless noted.
`Nc1ncc(-c2ccc(C(F)(F)F)cc2)c(NC2CCCCCC2)n1`: the growth was 16.8%.
Take `O=C/C=C/c1ccc([N+](=O)[O-])cc1Cl`: the growth was 82.6%.
The same measure for `Cc1ccc(S(=O)(=O)N2CCCC2CO)cc1` (stereo not given): 97.7%.
Turning to `COc1ccc(/C=C(\C#N)n2nc3cccc(F)c3n2)cc1`, the growth was 82%.
The result for `O=C(O)c1ccc(Nc2ncc3c(n2)-c2ccc(Cl)cc2C(c2c(F)cccc2F)=NC3)cc1` reads 22.6%.
With `O=C1c2cccnc2C(=O)c2c1c(C(=O)OCCCN1CCCCC1)c1ccccn21`, the growth was -21.6% (active).
Regarding `CN=S(=O)(NC(=O)c1ccc(Cl)cc1Cl)c1ccc(Br)s1` (stereo not given), the growth was 108%.
The result for `COc1cc(C(=O)/C=C/c2cc(-c3cc(OC)c(OC)c(OC)c3)n[nH]2)cc(OC)c1OC` reads 0.291% (active); that for `COc1cc2nc(Nc3cccc(F)c3)nc(Nc3cc(C)[nH]n3)c2cc1OC`, -54% [20 µM] (active); that for `N#C/C(=C\c1ccc(Br)cc1)n1nnc2cc(Cl)c(Cl)cc21`, -0.568% (active).
As to `c1cnc2ccc3ncccc3c2c1`, the growth was 98.9%.
The result for `O=S(=O)(O)C(Nc1ccccc1)c1ccccc1` (stereo not given) reads 87.2%; that for `COc1ccc2c(c1)CCc1c-2n[nH]c1-c1[nH]nc2c1CCc1cc(OC)ccc1-2`, 23.4%; that for `N#Cc1c2c(c(N)[nH]c1=O)C(=O)NC2(O)c1ccccc1` (stereo not given), 93.8%.
In the case of `CNC(=O)c1c(NC(=O)c2ccc(C(C)(C)C)cc2)sc2c1CCC(=O)C2`, the growth was -13.2% (active).
The result for `CC(C)/C=N/NC(N)=S` reads 104%.
The result for `Nc1c(C(=O)Nc2cccc3cnccc23)sc2nc3c(cc12)C(=O)CCC3` reads 60.2%.
The same measure for `Cc1ccc(NC(=O)c2nc(S(C)(=O)=O)oc2-c2ccc(F)cc2)cc1Nc1ccc2ncn(C)c(=O)c2c1`: 46.5%; for `O=C(c1ccccc1)C(Br)C(Br)c1ccccc1` (stereo not given): 39.5%; for `O=C(O)c1cn(C2CC2)c2cc(N3CCN(C(=O)N/N=C/c4ccccc4)CC3)c(F)cc2c1=O`: 100%.
Consider `N#Cc1cc(-c2nc3ccccc3s2)c(=O)n(NS(=O)(=O)c2ccccc2)c1N`, for which the growth was 103%.
The same measure for `C#C[C@]1(O)CC[C@H]2[C@@H]3CC[C@H]4CC(F)(F)CC[C@]4(C)[C@H]3CC[C@@]21C`: 107%; for `CC(C)C[C@H](NC(=O)CCn1ccc2ccccc2c1=O)B(O)O`: 28.1%.
The same measure for `O=C(Nc1ccccc1C(=O)N/N=C(\c1ccccc1)c1ccccn1)c1ccccc1`: -24.1% (active); for `CS(=O)(=O)c1ccc(N/N=C/c2c(-c3ccc(S(C)(=O)=O)cc3)[nH]c3ccc(F)cc23)cc1`: -14.6% (active).
